Records with an inconclusive call do not appear. Activity calls are given as the source filed them. Unless noted, the call rests on the fitted dose curve; in most records, active means well fitted curve in the direction sought with a large enough effect in the repeat runs; inconclusive means weak or mixed curves; inactive means no such curve, though single readings can be large; an effect the other way counts as inactive or inconclusive.
Experiments:
[1] = biological target: Acetylcholinesterase (Homo sapiens) (UniProt P22303); test: Acetylcholinesterase (AChE) small molecule antagonists: enzyme-based qHTS assay with human liver microsomes (AID 1347399; calls by dose curve; further: nearly all actives have a fitted effect of over 60% in size); conditions: Potency: qHTS inhibition; outcome: qHTS inhibition
Procedure, shortened: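 Recombinant human AChE (50 mU/mL in the enzyme mix) and human liver microsomes (0.25 mg/mL final) were preincubated with compound and NADPH (0.25 mg/mL final) for 30 min at 37 C. Acetylthiocholine/DTNB was then added; thiocholine was read colorimetrically after 10 min at room temperature.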

[2] = biological target: Aromatase (Homo sapiens) (UniProt P11511); test: qHTS assay to identify aromatase inhibitors (AID 743083); further: series mostly up to about 70 µM; nearly all actives have a fitted effect of over 55% in size
[3] = qHTS assay for small molecules that induce genotoxicity in human embryonic kidney cells expressing luciferase-tagged ATAD5 (AID 651632); further: nearly all actives have a fitted effect of over 15% in size
Procedure, shortened: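 Increased luciferase signal from ATAD5-tagged reporter cells indicates DNA-damage-driven ATAD5 induction. HEK293T cells are treated for 16 hr at 37C before detection with Amplite.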

[4] = qHTS assay for small molecule agonists of the p53 signaling pathway - cell viability (AID 651633; calls by dose curve;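 further: p53RE-bla HCT reporter cells with a stable beta-lactamase p53 reporter; series mostly up to about 83 µM; nearly all actives have a fitted effect of over 30% in size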)
Procedure, shortened: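 p53RE-bla cells, seeded at 4,000 per well and rested 5 h at 37 C/5% CO2, received compounds in DMSO for 16 h at 37 C. CellTiter-Glo was then added, and luminescence was read after 30 min at room temperature to gauge cytotoxicity.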

[5] = qHTS assay for small molecules that induce genotoxicity in human embryonic kidney cells expressing luciferase-tagged ATAD5 - cell viability (AID 651634; calls by dose curve; further: nearly all actives have a fitted effect of over 25% in size)
Procedure, shortened: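 Cytotoxicity counterscreen in HEK293T cells bearing an ATAD5-luciferase reporter: live-cell protease activity measured by CellTiter-Fluor fluorescence after 15.5 hr compound exposure.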

[6] = qHTS assay for small molecule disruptors of the mitochondrial membrane potential - cell viability (AID 720634; calls by dose curve;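 further: human HepG2 liver cancer cells; series mostly up to about 83 µM; nearly all actives have a fitted effect of over 20% in size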)
Procedure, shortened: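 After overnight attachment at 37 C, HepG2 cells received compound or DMSO vehicle for 1 hr. Viability is then taken from ATP-driven luminescence following a 30 min room-temperature CellTiter-Glo step.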

[7] = qHTS assay for small molecule disruptors of the mitochondrial membrane potential (AID 720635)
Procedure, shortened: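 HepG2 cells (2,000/well) attached overnight at 37C, then took compound for 1 hr at 37C, 5% CO2. Mito-MPS dye was added for 30 min; fluorescence was read at 490/535 nm (monomers) and 540/590 nm (aggregates).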

[8] = qHTS assay to test for compound auto fluorescence at 590 nm (red) in HepG2 cells (AID 720674)
Procedure, shortened: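 Intrinsic compound fluorescence in the red window (Ex/Em 540/590 nm) is measured in attached HepG2 cells exposed for 1 hr, DMSO vehicle as baseline, benchmarked to Rose Bengal sodium.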

[9] = qHTS assay to test for compound auto fluorescence at 535 nm (green) in HepG2 cells (AID 720675)
[10] = qHTS assay to test for compound auto fluorescence at 460 nm (blue) in HEK293 cells (AID 720678)
Procedure, shortened: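 Measured: blue fluorescence (Ex 405/Em 460 nm) of compound-treated HEK293 cells, incubated overnight at 37C with 5% CO2 and scaled to triamterene equivalents.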

[11] = qHTS assay to test for compound auto fluorescence at 590 nm (red) in HEK293 cells (AID 720679)
Procedure, shortened: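 Using HEK293 cells at 2,000 per well, the screen added 23 nL of each compound after cell attachment and incubated overnight (37C, 5% CO2). The plate reader then captured red-label fluorescence, Ex/Em 540/590nm.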

[12] = qHTS assay to test for compound auto fluorescence at 535 nm (green) in HEK293 cells (AID 720680)
[13] = qHTS assay to test for compound auto fluorescence at 460 nm (blue) in HEK293 cell free culture (AID 720681)
Procedure, shortened: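 Test compounds were pinned into cell-free culture medium (DMEM with 10% FBS) and fluorescence was read directly at Ex/Em 405/460 nm. Signals were expressed as fluorescence equivalents of triamterene, with DMSO vehicle as control.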

[14] = qHTS assay to test for compound auto fluorescence at 535 nm (green) in HEK293 cell free culture (AID 720682)
Procedure, shortened: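 Measurement is a direct plate read of green fluorescence (485 nm in, 535 nm out) after compound addition to serum-supplemented DMEM lacking cells, with fluorescein used to express intensities.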

[15] = qHTS assay to test for compound auto fluorescence at 590 nm (red) in HEK293 cell free culture (AID 720683)
Procedure, shortened: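 Tox21 10K library compounds were pinned into cell-free DMEM with 10% FBS and fluorescence was read at excitation 540 nm. Activity is expressed as Rose Bengal sodium equivalency.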

[16] = qHTS assay to test for compound auto fluorescence at 590 nm (red) in HepG2 cell free culture (AID 720684)
Procedure, shortened: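 Measured in medium alone (MEM containing 10% FBS) following pintool addition of compound; emission at 590 nm with 540 nm excitation, referenced to Rose Bengal sodium.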

[17] = qHTS assay to test for compound auto fluorescence at 460 nm (blue) in HepG2 cell free culture (AID 720685)
Procedure, shortened: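 Compound (23 nL) or DMSO pinned into cell-free MEM with 10% FBS; blue fluorescence read at 405/460 nm excitation/emission, expressed as auto-fluorescence equivalency to triamterene.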

[18] = qHTS assay to test for compound auto fluorescence at 535 nm (green) in HepG2 cell free culture (AID 720686)
[19] = qHTS assay to test for compound auto fluorescence at 460 nm (blue) in HepG2 cells (AID 720687)
Procedure, shortened: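 Cells (2,000/well in MEM with 10% FBS) attached overnight at 37 C, then were exposed to compound or DMSO for 1 hr at 37 C, 5% CO2. Fluorescence read at Ex/Em 405/460 nm, expressed as triamterene-equivalent signal.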

[20] = biological target: Glucocorticoid receptor (Homo sapiens) (UniProt P04150); test: qHTS assay to identify small molecule agonists of the glucocorticoid receptor (GR) signaling pathway (AID 720691; active means well fitted activation curve with a large enough effect in the signal ratio in the repeat runs, not every such curve was filed as active; the % refers to the signal ratio)
Procedure, shortened: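 Agonist mode in a HeLa line carrying a GRE-controlled beta-lactamase reporter. Compounds act for 18 h at 37 C before a 2 h room-temperature FRET substrate step and fluorescence reading.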

[21] = qHTS assay to identify small molecule antagonists of the glucocorticoid receptor (GR) signaling pathway - cell viability counter screen (AID 720693); further: nearly all actives have a fitted effect of over 55% in size
[22] = qHTS assay to identify small molecule antagonists of the androgen receptor (AR) signaling pathway - cell viability counter screen (AID 743033; further: nearly all actives have a fitted effect of over 45% in size)
[23] = qHTS assay to identify small molecule antagonists of the androgen receptor (AR) signaling pathway using the MDA cell line - cell viability counter screen (AID 743041; further: nearly all actives have a fitted effect of over 45% in size)
Procedure, shortened: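 Viability counter screen run alongside the AR antagonist reporter: cells seeded 5 h before compound, R1881 added, 16 h incubation at 37C without CO2, fluorescent CellTiter-Fluor signal quantified.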

[24] = qHTS assay to identify small molecule antagonists of the thyroid receptor (TR) signaling pathway - cell viability counter screen (AID 743064); further: nearly all actives have a fitted effect of over 50% in size
Procedure, shortened: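 Compounds were tested on GH3.TRE-Luc cells in the presence of T3 at 1 nM final. Following 23.5 h at 37 °C, cell viability was quantified by CellTiter-Fluor.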

[25] = qHTS assay to identify small molecule antagonists of the thyroid receptor (TR) signaling pathway (AID 743065); further: series mostly up to about 70 µM; nearly all actives have a fitted effect of over 55% in size
Procedure, shortened: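 GH3.TRE-Luc rat pituitary cells carrying two TR response elements driving luciferase were plated for 4 h, given compound plus 1 nM T3 (final), and incubated 23.5 h at 37 C. ONE-Glo luminescence measured reporter inhibition; CellTiter-Fluor fluorescence tracked cytotoxicity.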

[26] = tested on: thyroid hormone receptor (rat, GH3 cells); test: qHTS assay to identify small molecule agonists of the thyroid receptor (TR) signaling pathway (AID 743066; calls by dose curve)
[27] = qHTS assay to identify small molecule antagonists of the estrogen receptor alpha (ER-alpha) signaling pathway using the BG1 cell line - cell viability counter screen (AID 743081);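 further: compound given together with 17beta-estradiol as the ER stimulus; series mostly up to about 70 µM; nearly all actives have a fitted effect of over 45% in size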
[28] = qHTS assay to identify aromatase inhibitors - cell viability counter screen (AID 743084);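 further: cells stimulated with testosterone during compound exposure; nearly all actives have a fitted effect of over 55% in size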
[29] = qHTS assay to identify small molecule that activate the aryl hydrocarbon receptor (AhR) signaling pathway - cell viability counter screen (AID 743086);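 further: HepG2 liver cells carrying the AhR DRE luciferase reporter; series mostly up to about 70 µM; nearly all actives have a fitted effect of over 45% in size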
Procedure, shortened: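 HepG2-AhR-luc (HG2L7.5c1) cells, 4000/well, were preincubated 5 h at 37C, exposed to compound in qHTS format for 24 hr at 37C, then given CellTiter-Fluor for 30 min; viability was read as fluorescence in the reporter wells.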

[30] = biological target: Peroxisome proliferator-activated receptor gamma (Homo sapiens) (UniProt P37231); test: qHTS assay to identify small molecule agonists of the peroxisome proliferator-activated receptor gamma (PPARg) signaling pathway (AID 743094; active means well fitted activation curve with a large enough effect in the signal ratio in the repeat runs, not every such curve was filed as active; the % refers to the signal ratio)
Procedure, shortened: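 Quantitative HTS agonist mode: stable HEK293H line with UAS-beta-lactamase reporter under PPARg control, 17 h compound exposure at 37C, fluorescence after 1 h FRET substrate loading at room temperature.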

Measured: Potency

Chain of Acetylcholinesterase (Homo sapiens) (P22303 whole entry, looked up): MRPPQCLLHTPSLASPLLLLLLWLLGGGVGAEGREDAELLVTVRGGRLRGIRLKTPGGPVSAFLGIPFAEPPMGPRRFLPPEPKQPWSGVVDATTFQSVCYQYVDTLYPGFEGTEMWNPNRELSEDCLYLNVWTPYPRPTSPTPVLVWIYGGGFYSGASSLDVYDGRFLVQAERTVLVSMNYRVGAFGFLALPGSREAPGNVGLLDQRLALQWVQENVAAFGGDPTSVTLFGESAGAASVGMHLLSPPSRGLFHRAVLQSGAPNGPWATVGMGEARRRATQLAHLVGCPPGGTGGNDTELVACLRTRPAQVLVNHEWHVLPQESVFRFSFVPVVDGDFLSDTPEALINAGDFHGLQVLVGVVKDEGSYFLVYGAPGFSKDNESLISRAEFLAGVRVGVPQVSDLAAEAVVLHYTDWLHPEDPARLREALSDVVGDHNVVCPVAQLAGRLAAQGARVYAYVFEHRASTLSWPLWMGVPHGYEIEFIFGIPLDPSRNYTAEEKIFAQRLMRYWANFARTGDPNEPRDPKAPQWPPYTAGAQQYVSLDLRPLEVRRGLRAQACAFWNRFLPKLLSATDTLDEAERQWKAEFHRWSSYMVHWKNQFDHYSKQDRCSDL
Chain of Aromatase (Homo sapiens) (P11511 whole entry, looked up): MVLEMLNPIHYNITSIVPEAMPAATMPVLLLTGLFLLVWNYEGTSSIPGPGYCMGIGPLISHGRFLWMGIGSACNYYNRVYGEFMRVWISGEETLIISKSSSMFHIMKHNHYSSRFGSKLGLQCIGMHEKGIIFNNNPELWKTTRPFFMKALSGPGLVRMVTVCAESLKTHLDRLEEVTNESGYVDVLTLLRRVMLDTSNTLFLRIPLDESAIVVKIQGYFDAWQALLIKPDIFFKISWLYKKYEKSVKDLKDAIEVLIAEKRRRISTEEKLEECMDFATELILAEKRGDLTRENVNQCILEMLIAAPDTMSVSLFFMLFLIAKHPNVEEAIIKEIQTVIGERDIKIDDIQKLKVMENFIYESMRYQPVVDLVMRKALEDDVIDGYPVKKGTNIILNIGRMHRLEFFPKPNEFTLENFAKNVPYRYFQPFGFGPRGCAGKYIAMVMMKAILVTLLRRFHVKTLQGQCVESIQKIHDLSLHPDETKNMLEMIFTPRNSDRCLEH
Chain of Peroxisome proliferator-activated receptor gamma (Homo sapiens) (P37231 whole entry, looked up): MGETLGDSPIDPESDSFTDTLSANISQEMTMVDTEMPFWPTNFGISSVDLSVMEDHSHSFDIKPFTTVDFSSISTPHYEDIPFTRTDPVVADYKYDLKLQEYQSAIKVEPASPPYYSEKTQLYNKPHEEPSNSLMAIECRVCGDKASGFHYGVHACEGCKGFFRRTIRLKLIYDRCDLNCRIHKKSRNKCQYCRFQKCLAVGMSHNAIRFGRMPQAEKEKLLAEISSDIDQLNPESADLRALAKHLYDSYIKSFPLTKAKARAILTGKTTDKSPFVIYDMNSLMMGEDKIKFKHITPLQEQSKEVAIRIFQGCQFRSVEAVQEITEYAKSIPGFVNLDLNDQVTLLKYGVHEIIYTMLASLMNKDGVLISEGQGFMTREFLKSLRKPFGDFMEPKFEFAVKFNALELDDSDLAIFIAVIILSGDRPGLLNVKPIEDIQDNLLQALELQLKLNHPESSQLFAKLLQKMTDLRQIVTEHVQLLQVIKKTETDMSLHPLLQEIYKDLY
Chain of Glucocorticoid receptor (Homo sapiens) (P04150 whole entry, looked up): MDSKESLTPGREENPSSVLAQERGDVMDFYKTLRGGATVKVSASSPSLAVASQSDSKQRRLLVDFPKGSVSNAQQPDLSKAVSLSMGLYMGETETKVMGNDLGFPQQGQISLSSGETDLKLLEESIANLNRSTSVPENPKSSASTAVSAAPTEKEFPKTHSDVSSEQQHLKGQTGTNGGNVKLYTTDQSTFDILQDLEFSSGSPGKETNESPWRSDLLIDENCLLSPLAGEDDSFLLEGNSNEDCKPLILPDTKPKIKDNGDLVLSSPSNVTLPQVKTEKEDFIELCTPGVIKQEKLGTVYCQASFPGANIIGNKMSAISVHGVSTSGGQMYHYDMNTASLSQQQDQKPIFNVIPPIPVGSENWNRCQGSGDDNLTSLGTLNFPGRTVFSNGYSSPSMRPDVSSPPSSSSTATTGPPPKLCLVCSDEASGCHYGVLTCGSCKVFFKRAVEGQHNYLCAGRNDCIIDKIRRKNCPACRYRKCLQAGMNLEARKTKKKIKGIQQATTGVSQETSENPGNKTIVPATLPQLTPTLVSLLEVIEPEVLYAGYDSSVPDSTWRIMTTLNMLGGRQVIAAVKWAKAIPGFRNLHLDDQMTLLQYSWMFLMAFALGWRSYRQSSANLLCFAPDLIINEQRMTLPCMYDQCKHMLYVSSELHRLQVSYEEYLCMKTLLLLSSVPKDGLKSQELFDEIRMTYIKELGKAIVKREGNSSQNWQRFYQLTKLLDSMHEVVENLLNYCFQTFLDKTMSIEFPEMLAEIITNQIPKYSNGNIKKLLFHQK

C=CC(=O)OCCN(CC)CC
inactive: [1]

COc1cc(C(=O)NCc2ccc(OCCN(C)C)cc2)cc(OC)c1OC
inactive: [1]

COc1cc2c(N3CCN(C(=O)Nc4ccc(OC(C)C)cc4)CC3)ncnc2cc1OCCCN1CCCCC1
inactive: [1]

CC[C@@]1([C@@H]2O[C@@H]([C@H]3O[C@@](O)(CO)[C@H](C)C[C@@H]3C)C[C@@H]2C)CC[C@H]([C@]2(C)CC[C@]3(C[C@H](O)[C@@H](C)[C@@H]([C@@H](C)[C@@H](OC)[C@H](C)C(=O)O)O3)O2)O1 (stereo in doubt)
inactive: [2]

CN1CCN=C(c2ccccc2)c2cc(Cl)ccc21
not listed: [1]
inactive: all other assays above

— PubChem BioAssay (Tox21)
